Source: PubChem BioAssay
Compounds with a hit are over-represented: about 9% of the library has one in this group of screens.
HPGD block: qHTS Assay for Inhibitors of HPGD (15-Hydroxyprostaglandin Dehydrogenase); Potency, µM, hits mostly inhibitors; purified HPGD, NADH fluorescence kinetic, PGE2 substrate; 15-hydroxyprostaglandin dehydrogenase [NAD(+)] (Homo sapiens), P15428; hit rate 4.3% among 150,000; active = well fitted inhibition curve with a large enough effect, not every such curve was filed as active; inconclusive = small, poorly fitted or top-dose-only effect, or another doubt; inactive = no such curve, though single readings can be large or run the other way
Target sequence (P15428 whole entry, looked up): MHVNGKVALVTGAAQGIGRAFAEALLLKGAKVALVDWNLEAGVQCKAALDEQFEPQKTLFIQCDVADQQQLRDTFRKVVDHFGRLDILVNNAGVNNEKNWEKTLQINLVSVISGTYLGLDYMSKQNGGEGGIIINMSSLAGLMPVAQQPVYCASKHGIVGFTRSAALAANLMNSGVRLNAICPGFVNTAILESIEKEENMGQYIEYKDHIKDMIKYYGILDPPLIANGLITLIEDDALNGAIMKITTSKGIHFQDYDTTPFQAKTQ
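NADH formation kinetics: reaction with 30 uM PGE2 and 1 mM NAD+ (final), 20 nM enzyme, Tris-HCl pH 8 with Tween 20, after 15 min compound preincubation at room temperature. Fluorescence change, last versus first of five reads.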
Lamin A splicing: qHTS Assay for Modulators of Lamin A Splicing; Potency, µM (doses to about 46.1 µM), most hits filed as inhibitors; hit rate 0.01% among 200,000; HeLa LMNA splicing GFP/RFP minigene ratio, 48 h; AID 1487, 2009; active = well fitted inhibition curve with a large enough effect in the signal ratio, with a control signal flat, not every such curve was filed as active; inconclusive = small, poorly fitted or top-dose-only effect, or effect the other way, or a change in a side signal; the % refers to the signal ratio
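S3 HeLa stable clones carrying a lamin A-EGFP splicing minigene plus DsRed2 were seeded at 600 cells/well in Opti-MEM with 2% FBS, pin-dosed and incubated 48 h at 37°C. Acumen cytometry (488 nm) gave the GFP/RFP total-intensity ratio.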
HTT cytoprotect: qHTS Multiplex Assay to Identify Dual Action Probes in a Cell Model of Huntington: Cytoprotection (ATP). PC12 HTT-Q103 induced, cytoprotection, ATP luminescence, 40 h. Potency, µM (titrated, usually from 56.4 µM), hits mostly activators. hit rate 0.14% among 230,000. AID 1471, 2008; also: nearly all actives have a fitted effect of over 45% in size
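Quantitative HTS on tebufenozide-induced (100 nM) PC12 cells expressing HTTQ103 exon 1–GFP; compounds tested as a concentration series; survival measured via cellular ATP.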
ALDH1A1 block: qHTS Assay for Inhibitors of Aldehyde Dehydrogenase 1 (ALDH1A1) | Aldehyde dehydrogenase 1A1 (Homo sapiens), P00352 | Purified ALDH1A1, NADH fluorescence, propionaldehyde substrate | Potency, µM (highest dose often 75.3 µM), most hits filed as inhibitors | hit rate 7.3% among 220,000 | AID 1030, 2008; active = well fitted inhibition curve with a large enough effect, not every such curve was filed as active; inconclusive = small, poorly fitted or top-dose-only effect, or another doubt; inactive = no such curve, though single readings can be large or run the other way
Target sequence (P00352 whole entry, looked up): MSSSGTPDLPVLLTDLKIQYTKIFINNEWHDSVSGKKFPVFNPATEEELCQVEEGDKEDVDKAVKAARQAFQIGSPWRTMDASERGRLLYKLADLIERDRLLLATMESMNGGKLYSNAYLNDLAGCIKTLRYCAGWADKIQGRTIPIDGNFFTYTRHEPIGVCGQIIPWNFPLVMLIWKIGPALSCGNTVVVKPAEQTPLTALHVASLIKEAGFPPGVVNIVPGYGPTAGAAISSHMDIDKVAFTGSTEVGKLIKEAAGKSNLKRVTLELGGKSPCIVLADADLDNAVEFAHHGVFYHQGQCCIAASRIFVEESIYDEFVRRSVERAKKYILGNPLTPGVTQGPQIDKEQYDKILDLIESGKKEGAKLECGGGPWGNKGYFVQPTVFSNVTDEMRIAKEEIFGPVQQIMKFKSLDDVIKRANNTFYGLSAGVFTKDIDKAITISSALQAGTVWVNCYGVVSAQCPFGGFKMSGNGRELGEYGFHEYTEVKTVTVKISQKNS
HttQ103 aggreg: qHTS Multiplex Assay to Identify Dual Action Probes in a Cell Model of Huntington: Aggregate Formation (GFP). hit rate 1.1% among 220,000. PC12 HttQ103-GFP aggregates, Acumen cytometry, 40 h. Potency, µM (highest dose often 46.1 µM), most hits filed as inhibitors; also: nearly all actives have a fitted effect of over 60% in size
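Read-out: GFP aggregate count by laser scanning cytometer (488 nm excitation, 500-530 nm emission, 1–25 µm objects >6 SD above background). Cells: PC12, inducible HTTex1-Q103-GFP, 100 nM tebufenozide; compounds titrated.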
Luc counter: Counterscreen for Luciferase (Kinase-Glo TM) Inhibition. Luciferin 4-monooxygenase (Photuris pensylvanica), Q27757. Kinase-Glo luciferase, ATP luminescence, 8 min. Potency, µM (top dose mostly 38.3 µM), usual class: inhibitors. hit rate 0.28% among 200,000. AID 1379, 2008; also: nearly all actives have a fitted effect of over 60% in size
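Recombinant Kinase-Glo luciferase, 10 uM ATP (linear range), luciferin; imidazole pH 7.2 / KCl / MgCl2 / Tween / BSA buffer; 8 min RT; luminescence.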
A number is an active result; [ ] = dose if it differs, or a comment. Unless noted, calls follow the shape of the dose curve; as a rule, active = well fitted curve in the direction sought with a large enough effect; inconclusive = small, poorly fitted or top-dose-only effect, or another doubt; inactive = no such curve, though single readings can be large; an effect the other way counts as inactive or inconclusive.

`CCOC(=O)c1c(C)n(C)c2ccc(O)c(CN3CCN(C)CC3)c12` gave HPGD block inactive, Lamin A splicing inactive, HTT cytoprotect inactive, ALDH1A1 block 17.8µM, HttQ103 aggreg inactive and Luc counter inactive.
COc1cc(OC)c(C2=NOC(C(=O)N3CCCc4ccccc43)C2)cc1Cl (configuration not stated) was read as HPGD block inconclusive, Lamin A splicing inactive, HTT cytoprotect inactive, ALDH1A1 block inconclusive, HttQ103 aggreg inactive and Luc counter inactive.
For Cc1nn(C(C)(C)C)c(NC(=O)c2ccc(Cl)cc2)c1Br the results were Lamin A splicing inactive, HTT cytoprotect inactive[10 µM], ALDH1A1 block inactive and HttQ103 aggreg inactive[9.22 µM].
`COC(=O)c1c(NC(=O)/C=C/C(=O)O)sc(C)c1-c1ccc(C)cc1` gave Lamin A splicing inactive, HTT cytoprotect inactive[10 µM], ALDH1A1 block inconclusive, HttQ103 aggreg inactive[9.22 µM] and Luc counter inactive.
S=c1[nH]nc(COc2ccccc2)n1/N=C/c1cccs1 was read as HPGD block 14µM, Lamin A splicing inactive, HTT cytoprotect inactive[1.9 µM], ALDH1A1 block inactive, HttQ103 aggreg inactive and Luc counter inactive.
For O=c1cc(-c2ccc(O)c(-c3c(O)cc(O)c4c(=O)cc(-c5ccc(O)cc5)oc34)c2)oc2cc(O)cc(O)c12 the results were HPGD block 14.1µM, Lamin A splicing inactive, ALDH1A1 block inconclusive, HttQ103 aggreg inactive and Luc counter inactive.
`COc1ccc(C2NC(=O)NC(O)(C(F)(F)F)C2C(=O)c2ccc(C)cc2)cc1` (configuration not stated) gave Lamin A splicing inactive, HTT cytoprotect inactive, ALDH1A1 block 17.8µM and HttQ103 aggreg inactive.
`CN(C)S(=O)(=O)Nc1ccc2c(c1)Cc1ccccc1-2` gave HPGD block 14µM, Lamin A splicing inactive, HTT cytoprotect inactive, ALDH1A1 block inactive, HttQ103 aggreg inactive and Luc counter inactive.
`COc1ccc(/C=C2\SC(N3CCc4ccccc4C3)=NC2=O)cc1` gave HPGD block inconclusive, Lamin A splicing inactive, HTT cytoprotect inactive[10 µM], ALDH1A1 block inconclusive, HttQ103 aggreg inactive and Luc counter inactive.
Screening CCc1n[nH]c2c1/C(=N\O)CC(c1ccccc1)C2 (configuration not stated) returned HPGD block 3.98µM, Lamin A splicing inconclusive, HTT cytoprotect inactive, ALDH1A1 block inactive, HttQ103 aggreg inactive[9.22 µM] and Luc counter inactive.
For COc1ccc(C2=C(c3ccc([N+](=O)[O-])cc3)C(=O)OC2)cc1 the results were HTT cytoprotect inactive, ALDH1A1 block inactive, HttQ103 aggreg inactive and Luc counter inactive.
For Cc1ccc(NC(=O)CCNC(=O)c2ccc(Cl)cc2)cc1F the results were HPGD block inactive, Lamin A splicing inactive, HTT cytoprotect inactive[10 µM], ALDH1A1 block inactive, HttQ103 aggreg inactive and Luc counter inactive.
`CCNC(=S)N=Nc1c(O)n(Cc2ccc(Cl)cc2)c2ccccc12` gave HPGD block inactive, Lamin A splicing inconclusive, HTT cytoprotect inactive[10 µM], ALDH1A1 block 3.5µM, HttQ103 aggreg inactive and Luc counter inactive.
Screening CCCOC(=O)c1c(NC(=O)C2C3C=CC(C3)C2C(=O)O)sc2c1CCC(C)C2 (configuration not stated) returned HTT cytoprotect inactive[10 µM], ALDH1A1 block 10µM, HttQ103 aggreg inactive[9.22 µM] and Luc counter inactive.
`CCN(CC)S(=O)(=O)c1ccc(N2CCOCC2)c(NC(=O)CNCCc2ccccc2)c1` gave HTT cytoprotect inactive[10 µM], ALDH1A1 block 11µM and HttQ103 aggreg inactive[9.22 µM].
For CCOc1ccc(NC(=O)CN2CCN(CC(=O)Nc3ccc4c(c3)OCO4)CC2)cc1 the results were HPGD block inactive, Lamin A splicing inactive, HTT cytoprotect inactive, ALDH1A1 block inconclusive, HttQ103 aggreg inactive and Luc counter inactive.
Screening O=C(c1ccc(=O)oc1)N1CCCc2ccccc21 returned HPGD block inconclusive, Lamin A splicing inactive, HTT cytoprotect inactive[0.074 µM], ALDH1A1 block 10µM, HttQ103 aggreg inactive and Luc counter inactive.
For CN(CC(=O)N1CCCc2c1c(=O)oc1ccc(O)cc21)Cc1ccccc1 the results were HPGD block inactive, Lamin A splicing inactive, HTT cytoprotect inactive[10 µM], ALDH1A1 block 12.6µM, HttQ103 aggreg inactive and Luc counter inactive.
For C=CCNC(=O)COc1c(C)ccc(C)c1C the results were Lamin A splicing inactive, HTT cytoprotect inactive, ALDH1A1 block inactive, HttQ103 aggreg inactive and Luc counter inactive.
For CCN1C(=O)[C@H]2[C@H]3[C@H](O)[C@H](O)C/C(=N/OCC(C)C)[C@@H]3CC[C@@H]2C1=O the results were HTT cytoprotect inactive[10 µM] and ALDH1A1 block inactive[13.5 µM].
COc1ccc(-n2nc(C#N)c(Cl)cc2=O)cc1 was read as Lamin A splicing inconclusive, HTT cytoprotect inactive[10 µM], ALDH1A1 block inconclusive, HttQ103 aggreg 25µM and Luc counter inactive.
For CC(=C1C(=O)c2ccccc2C1=O)N1CCc2ccccc2C1 the results were HPGD block inactive, Lamin A splicing inactive, HTT cytoprotect inactive, ALDH1A1 block 8.9µM, HttQ103 aggreg inactive and Luc counter inactive.
For Cc1ccc(/C=C/C(=O)N2CCCC(C(N)=O)C2)o1 (configuration not stated) the results were HTT cytoprotect inactive[10 µM], ALDH1A1 block 14µM and HttQ103 aggreg inactive[9.22 µM].
Screening CCN(CC)S(=O)(=O)c1ccc2nnn(OCC(=O)Nc3cccc(C#N)c3)c2c1 returned HPGD block inactive, Lamin A splicing inactive, HTT cytoprotect inactive, ALDH1A1 block 14µM, HttQ103 aggreg inconclusive and Luc counter inactive.
O=C(CCS(=O)(=O)Cc1ccccc1)N1CCN(c2ccc([N+](=O)[O-])cc2)CC1 was read as Lamin A splicing inactive, ALDH1A1 block 25.1µM, HttQ103 aggreg inactive and Luc counter inactive.
`O=C(COC(=O)c1ccc2c(c1)S(=O)(=O)c1ccccc1C2=O)NC1CC1` gave Lamin A splicing inactive, HTT cytoprotect inactive[10 µM], ALDH1A1 block 14.1µM, HttQ103 aggreg inactive and Luc counter inactive.
CCCCn1c(NC(=O)c2ccccc2Cl)c(C#N)c2nc3ccccc3nc21 was read as HPGD block inconclusive, Lamin A splicing inconclusive, HTT cytoprotect inactive, ALDH1A1 block inconclusive, HttQ103 aggreg 10µM and Luc counter inactive.
CCCn1c(C)nc2c(N(C)CCN(C)C)nc(C)nc21 was read as HPGD block inactive, HTT cytoprotect inactive, ALDH1A1 block inactive and Luc counter inactive.
